Source: PubChem
This is a sample that favours compounds with a hit; in the whole collection about 19% have one here.
TDP1 cell noCPT: qHTS for Inhibitors of human tyrosyl-DNA phosphodiesterase 1 (TDP1): qHTS in cells in absence of CPT; DT40 Tdp1-/- hTDP1 cells, no CPT, ATP luminescence, 48 h; Potency, µM (series often up to 46.2 µM), usual class: inhibitors; hit rate 15% among 420,000; note: nearly all actives have a fitted effect of over 55% in size
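Growth kinetics read by CellTiter-Glo luminescence after ≥48 hr at 37 °C. Cells: DT40 Tdp1-/- stably carrying human TDP1, 400 per well, compound exposure in the absence of CPT (DMSO vehicle).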
HT1080 IDH1KD tx: toxicity to HT-1080 IDH1 knockdown cells (counter line); Potency, µM (top dose mostly 46.1 µM), usual class: cytotoxic; hit rate 2% among 360,000; HT-1080 IDH1 knockdown viability, ATP luminescence, 48 h
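Assay cells: HT-1080 with IDH1 knockdown, 750 per well, RPMI/5% FBS. Exposure: 48 h at 37 °C following 2 h pre-incubation. Read: CellTiter-Glo luminescence; fitted concentration-response, curve class assigned.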
HT1080-NT tox: kills 2HG-producing HT-1080-NT fibrosarcoma cells | HT-1080-NT fibrosarcoma viability, CellTiter-Glo ATP luminescence, 48 h | Potency, µM (highest dose often 46.1 µM), actives largely listed as cytotoxic | hit rate 1.6% among 360,000;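 note: NT is the 2HG producing partner of a matched IDH1 knockdown line; nearly all actives have a fitted effect of over 55% in size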
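HT-1080-NT fibrosarcoma cells (2HG-overproducing), 750 cells/well in RPMI with 5% FBS, dosed after 2 h and incubated 48 h at 37C. CellTiter-Glo luminescence normalized to DMSO and no-cell wells; concentration-response curves fitted and classed.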
IL-1B inflam inh: inflammasome signaling inhibition, IL-1 beta readout | hit rate 4.7% among 360,000 | THP-1 LPS/ATP IL-1B secretion, AlphaLISA, 16 h; hits give low values | activity change, % at 57.5 µM | AID 743279; in the data active = activity change below about -50%; inconclusive = mostly about -30% to -49%
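THP-1 cells pretreated 1 hr with compounds (up to 57.5 uM final), then stimulated with LPS (250 ng/mL final) plus ATP (1.25 mM final); secreted IL-1B measured by AlphaLISA after 16 hr, decreased signal indicating inhibition.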
TDP1 cell CPT: DT40-hTDP1 cell growth loss with CPT; chicken DT40 Tdp1-/-;hTDP1 cells + 20 nM CPT, ATP luminescence, 48 h; Potency, µM (highest dose often 46.2 µM), usual class: inhibitors; hit rate 12% among 420,000; AID 686979; note: nearly all actives have a fitted effect of over 55% in size
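Chicken DT40 Tdp1-/- cells stably complemented with human TDP1 were seeded at 400 cells/well in medium containing 20 nM camptothecin, exposed to pin-transferred compounds, and grown at 37 °C for at least 48 hr. Viability was read as ATP luminescence.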
Hits are given with their value; i = inactive; ? = inconclusive; nt = no result given. Unless noted, calls come from the whole dose curve; as a rule, active = well fitted curve in the direction sought with a large enough effect; inconclusive = small, poorly fitted or top-dose-only effect, or another doubt; inactive = no such curve, though single readings can be large; an effect the other way counts as inactive or inconclusive.

SMILES	TDP1 cell noCPT	HT1080 IDH1KD tx	HT1080-NT tox	IL-1B inflam inh	TDP1 cell CPT
COc1cccc(NC(=O)Cn2c(=O)n(Cc3ccc(C(=O)NCc4ccc5c(c4)OCO5)cc3)c(=O)c3ccccc32)c1	i	nt	nt	nt	i
CCN(CC)CCNC(=O)C1CCN(c2cc(C)nc3c(-c4ccc(Cl)cc4)c(C)nn23)CC1	4.1µM	nt	nt	nt	3.7µM
CCC(C)(C)NC(=O)CN(Cc1ccco1)C(=O)CCC(=O)Nc1nccs1	i	i	i	i	i
CN(C(=O)CCc1ccccc1F)C1CCCN(Cc2ccccc2F)C1 (stereo not given)	16µM	i	i	i	18µM
CN(C)CCCN(C(=O)c1ccc(S(=O)(=O)N2CCCCCC2)cc1)c1nc2c(F)cc(F)cc2s1	16.4µM	i	i	-85.8	?
CC1=C(C(=O)Nc2ccc(Cl)cc2)C(C(C)C)n2nc(SCc3ccc(Cl)cc3)nc2N1 (stereo not given)	23µM	nt	nt	nt	16µM
OC(c1ccc(F)c(F)c1)c1nc(-c2ccc(Cl)cc2)cs1 (stereo not given)	16.4µM	?	i	i	?
NC(=O)COC(=O)c1ccccc1Oc1ccccc1	i	i	i	i	i
C=CCC[C@H](Cc1ccc(F)cc1)C(=O)OC[C@@H](Cc1c[nH]c2ccccc12)NC(=O)[C@@H](CC=C)CC(=O)N(CCO)Cc1ccccc1	?	?	?	-61.7	?
O=c1c(CCc2ccccc2)nc2cnc(N3CCOCC3)nc2n1C1CC1	i	nt	nt	nt	?
COC(=O)C1=C(C)N(c2ccc(Cl)c(Cl)c2)C(=O)C1	5.17µM	?	14.6µM	i	5.17µM
C#CCNC(=O)C1=C[C@@H](c2ccc(C(F)(F)F)cc2)[C@H](CCCO)[C@@H](OCC)O1	?	i	i	i	23µM
COc1ccc(C)cc1N(C(=O)COc1cccc(F)c1)c1nc2ccccc2s1	?	i	i	i	?
C#CCN(Cc1ccccc1)S(=O)(=O)C=C	?	i	i	-65.1	25.1µM
CCCCCCn1c(=O)n2n(c1=O)C[C@]1(OC(=O)NCc3ccccc3F)CN(S(=O)(=O)c3ccc(C)cc3)C[C@]1(O)C2	15µM	?	?	i	?
CCCS(=O)(=O)c1nc(S(=O)(=O)c2ccc(C)cc2)c(NCCCN(C)C)s1	i	i	i	i	i
Brc1cccc(-c2nc3c4ccccc4ccn3c2Cc2ccsc2)c1	?	i	i	i	26µM
C=CCNS(=O)(=O)NC(=O)C1=C(N2CCCC2)COC1=O	i	i	i	i	i
O=C(CSc1ccccn1)Nc1nonc1[N+](=O)[O-]	4.1µM	?	21µM	-99	3.7µM
CC1Cc2ccccc2N1C(=O)CCn1c(=O)sc2ccccc21 (stereo not given)	16µM	i	i	i	?
C=CCc1c(NCCO)nc(C)[nH]c1=O	i	i	i	i	i
COc1ccccc1N1CCN(S(=O)(=O)c2c(C)sc3ncn(CC(=O)Nc4ccc(C(F)(F)F)cc4)c(=O)c23)CC1	?	nt	nt	nt	16.4µM
O=C(CCc1nc2ccccc2c(=O)[nH]1)Nc1nc(-c2cccs2)cs1	?	i	i	i	?
COc1ccc(NC(=O)Cc2ccsc2)cc1S(=O)(=O)N1CCOCC1	i	i	i	i	i
O=C(Cn1nc(Cc2ccncc2)c2ccccc2c1=O)N1CCc2ccccc2C1	i	i	i	i	?
COc1cc(CN(CC(C)C)S(=O)(=O)c2ccccc2Br)cc(OC)c1	?	i	i	i	?
CC(C)(C)OC(=O)N1CCN(C(=O)c2nc[nH]c2C(=O)N2CCN(c3ccccc3)CC2)CC1	i	i	i	i	i
CCOc1cc(-c2noc(N)c2C#N)cc(OCC)c1OCC	?	i	i	i	?
COc1cc2ccccc2cc1C(=O)Nc1ccc(Cl)c(-c2nc3ccccc3o2)c1	23.1µM	nt	nt	nt	?
CCCn1nc(NC(=O)c2cccc(Cl)c2)c2cc3cccc(C)c3nc21	i	nt	nt	nt	?
